Among all 96,000 compounds or so, about 20,000 (21%) were called active. A selection follows. A number with no mark means an inactive call.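 Rule for the calls: active = CYP2C19 inhibition above a set limit at 5 µM in the primary screen (cut at about 50% in these data); inactive = the rest.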

In the test the target is Cytochrome P450 2C19 (Homo sapiens) (UniProt P33261). Kind of test: blockers of cytochrome P450 2C19 activity – biochemical, luminescence, ADME assay, primary screen (AID 778).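 Note: plate controls were negative control wells for no effect and 2.5 mM tranylcypromine positive control for full effect.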 To be noted: CYP2C19 Supersomes, luciferin-H EGE luminescence, 30 min; at 5 µM; hits give high values.
Cytochrome P450 2C19 (Homo sapiens), sequence (P33261 whole entry, looked up): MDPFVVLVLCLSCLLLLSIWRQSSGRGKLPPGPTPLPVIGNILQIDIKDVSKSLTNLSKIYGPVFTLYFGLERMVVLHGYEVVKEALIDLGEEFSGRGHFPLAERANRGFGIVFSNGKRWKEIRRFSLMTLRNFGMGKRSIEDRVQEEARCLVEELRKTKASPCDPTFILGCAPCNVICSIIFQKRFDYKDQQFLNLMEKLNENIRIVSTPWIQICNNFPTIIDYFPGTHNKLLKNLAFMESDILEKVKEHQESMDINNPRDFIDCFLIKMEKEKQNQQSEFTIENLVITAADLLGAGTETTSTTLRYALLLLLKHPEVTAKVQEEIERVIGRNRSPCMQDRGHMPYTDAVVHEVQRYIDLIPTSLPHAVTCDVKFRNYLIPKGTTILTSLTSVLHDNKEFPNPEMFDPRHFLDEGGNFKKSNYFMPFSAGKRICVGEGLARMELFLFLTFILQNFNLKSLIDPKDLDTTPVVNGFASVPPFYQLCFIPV
As for `COc1ccccc1N1CCN(C(=O)CN(Cc2ccc(Cl)cc2)S(C)(=O)=O)CC1`, the inhibition is 34%. The result for `COc1ccccc1N(CC(=O)N1CCCCC1)S(=O)(=O)c1ccccc1` reads 25.2%; that for `COCC(C)NC(=O)c1ccc(-n2nc(C(F)(F)F)cc2-c2cccs2)cc1` (configuration not stated), 12.4%. The result for `Cc1ccc(-c2csc(N(Cc3ccco3)C(=O)c3cccs3)n2)cc1` reads 68.5% (active); that for `O=C(O)c1ccc(NS(=O)(=O)c2cccc3nsnc23)cc1`, 2%; that for `O=S(=O)(Nc1ccccc1N1CCOCC1)c1ccc(Cl)s1`, 50.4% (active).

For the compound `O=C(Nc1ccc(Cl)cn1)Nc1cccs1`, the inhibition was 31.4%. The result for `COc1ccc(Br)cc1CN1CCN(C(=O)c2cccc(OC)c2OC)CC1` reads 74% (active).

For the compound `CN(C)c1ccnc(Oc2ccc(F)cc2)c1C#N`, the inhibition is 32.1%. Take `Cc1ccc(C)n1C(Cc1ccccc1)C(=O)O` (configuration not stated): the inhibition was 8.1%. `Cc1cc(N2CCCC2=O)cc(C)c1S(N)(=O)=O`: the inhibition is -13.1%.

On to `Cc1ccsc1CNn1cnnc1SCc1ccccc1F`, for which the inhibition was 83.4% (active). The result for `Cc1ccc(Cn2c(NC(=O)c3ccco3)nc3ccccc32)cc1` reads -9.7%; that for `O=C(Nc1ccc2nc3n(c(=O)c2c1)CCCCC3)c1ccccc1Cl`, 13.1%. The result for `O=C(Nc1ccccc1-c1nnn(CC(=O)N2CCN(c3ccccc3)CC2)n1)c1cccs1` reads 47.5%; that for `CC(c1nnc(SCC(=O)Nc2sccc2C#N)n1-c1ccc(Cl)cc1)N(C)C` (configuration not stated), 31.1%; that for `CCOC(=O)C1=C(O)CSC1=Nc1cccc(Cl)c1`, 9.1%. The result for `Cc1cccc(OCc2nnc(SCc3nc4cc(C(F)(F)F)ccc4c(=O)[nH]3)o2)c1` reads 54% (active). For the compound `O=C(Nc1ccc(S(=O)(=O)N2CCCC2)cc1Cl)C1=COCCO1`, the inhibition was 16.2%.

As for `CCC(=O)Oc1cccc(C(=O)Nc2ccc(-c3nnc(-c4ccco4)o3)cc2)c1`, the inhibition is 48.6%.

With `COc1ccc(S(=O)(=O)N2CCCCC2)cc1Br`, the inhibition was 92% (active). The result for `Cc1nnc(SCC(=O)NCc2ccccc2)s1` reads -3.1%; that for `N#Cc1ccc(-c2ccc(Cl)cc2)nc1Oc1ccc(F)cc1`, 41.8%; that for `CCN1C(=O)/C(=C\N2CCN(c3cccc(Cl)c3)CC2)SC1=S`, 13%. On to `CCOC(=O)C1CCN(C(=O)CSc2cc(=O)n(C)c3ccccc23)CC1`, for which the inhibition was 2.4%. As to `Clc1ccc(CSc2nnc(/C=C/c3ccccc3)o2)c(Cl)c1`, the inhibition is 1.6%. The result for `CCCCc1c(O)nc2n(c1=O)CCS2` reads -19.9%. To `CC(NC(=O)c1ccc(Cl)cc1)C(=O)N1CCCCC1` (configuration not stated) belongs 77.5% (active). For the compound `O=c1c2ccccc2oc2nc(C3CCCCC3)n(Cc3ccco3)c(=O)c12`, the inhibition is 50.7% (active). To `Cc1c(NC(=O)c2coc(=O)c(Br)c2)c(=O)n(-c2ccccc2)n1C` belongs -16.3%; to `COCCNC(=O)c1onc(CSc2cccc(C)c2)c1C(=O)O`, 39.1%. The result for `COCc1cc(C)nc2sc3c(=O)n(-c4cccc5ccccc45)nnc3c12` reads 24.5%; that for `Fc1c(F)c(C(F)(F)F)c(F)c(F)c1N1CCN(c2ccc3nnc(C(F)(F)F)n3n2)CC1`, 0.5%; that for `Cc1cccc(N(CC(=O)N2CCOCC2)S(C)(=O)=O)c1`, 3.3%. As to `CC(C)c1ccc(Nc2ncccc2C#N)cc1`, the inhibition is 22.2%. Turning to `CCOc1ccccc1C1CC(c2ccccc2)Nc2nc(N)nn21` (configuration not stated), the inhibition was 44.9%. Regarding `CCCCNc1nc2c(c(=O)[nH]c(=O)n2C)n1CCOc1ccccc1`, the inhibition is 28.9%. Turning to `C=CCn1c(SCc2c(C(=O)OC)sc(N)c2C(=O)OC)nnc1-c1ccc(Cl)cc1`, the inhibition was 57.1% (active). To `O=C(c1ccco1)N1CCN(C(=O)C2CC(c3ccc(Cl)c(Cl)c3)=NO2)CC1` (configuration not stated) belongs 53.8% (active); to `COc1ccc2c(c1OC)C(=O)OC2Nc1nc(-c2ccccc2)cs1` (configuration not stated), 12%. In the case of `Cc1nc2nc(C)c(CCC(=O)N3CCN(c4ccccc4)CC3)c(C)n2n1`, the inhibition is 7.2%.

For the compound `COc1cccc(CN2C(=O)CCC2(C)C(=O)NC2CCCCCC2)c1` (configuration not stated), the inhibition is 8.6%. As for `CSc1ccc(-c2c(C#N)c(N)nc3c2c(C)nn3-c2ccccc2)cc1`, the inhibition was 4.1%. To `N#Cc1cccc(CSc2nnc(CCCO)n2-c2ccccc2)c1` belongs 8.4%; to `COc1ccccc1-c1c(C)nn2c(C)c(C(C)=O)cnc12`, 55% (active); to `COc1ccc(NCc2nnc(SCc3ccccc3)n2-c2ccc(OC)cc2)cc1`, 85.8% (active).

As for `CCCn1c(=O)c(-c2ccccc2)c(O)c2ccccc21`, the inhibition is -13.5%.

With `CC(C)NC(=O)C(=O)NCCN1CCN(S(=O)(=O)c2ccc(Cl)cc2)CC1`, the inhibition is 7.4%. To `CCCNC(=O)c1c(N)n(-c2ccc(S(N)(=O)=O)cc2)c2nc3ccccc3nc12` belongs -13.2%; to `Cc1cc(=O)cc(C)[nH]1`, 4.5%; to `CCOC(=O)c1sc2nc(CSCC(=O)OCc3ccc(C(=O)OC)o3)[nH]c(=O)c2c1C`, 52.7% (active). The result for `O=C1c2ccccc2-c2ncnc3c(N4CCOCC4)cc(N4CCOCC4)c1c23` reads 29.6%; that for `O=C1c2ccccc2C(=O)N1CCc1nn[nH]n1`, -6.8%; that for `O=C1OC(NC(=O)c2ccccc2)C(N2CCOCC2)=C1Cl` (configuration not stated), 52.8% (active). Regarding `CC(C)N1C(=O)C2C(C(=O)NC3CCCCC3)C3C=CC2(O3)C1C(=O)NC1CCCC1` (configuration not stated), the inhibition was 6.6%. As to `S=C1SCN(CCN2CCOCC2)CN1Cc1ccccc1`, the inhibition was 25.3%. The result for `CCCCNC(=O)OC(C)CNC(=O)OC` (configuration not stated) reads 2.3%; that for `O=C1c2ccccc2C(=O)c2c1cccc2N1CCN(CCO)CC1`, 1.4%. The result for `CN(Cc1ccccc1)Cc1ccccc1F` reads 44.7%; that for `CCOC(=O)c1sc(NC(=O)c2cc(S(=O)(=O)N3CCOCC3)ccc2C)nc1C`, 35.4%; that for `CCOc1ccc(C(=O)N(Cc2ccc(N(C)C)cc2)C2CCS(=O)(=O)C2)cc1` (configuration not stated), 58.6% (active).

Turning to `COc1ccc(OC)c(NC(=O)CSc2nc3cccnc3n2C)c1`, the inhibition was 40.2%.

Consider `Clc1ccccc1SCc1nc2ccccc2[nH]1`, for which the inhibition is 83.2% (active). To `CCCn1c(SCC(N)=O)nnc1C(C)C` belongs -9.9%; to `Nc1nnnn1/N=C/c1cccs1`, 1.7%; to `CCOC(=O)CC1C(=O)NCCN1C(=O)COc1ccc(Br)cc1C` (configuration not stated), 15.5%. As to `COC(=O)[C@H](C)NC(=O)Nc1ccc(OC(F)(F)F)cc1`, the inhibition was 9.5%. Consider `O=S(N1CCCCCC1)C12CC3CC(CC(C3)C1)C2` (configuration not stated), for which the inhibition is 77.6% (active). The result for `OC(COc1cccc2ccccc12)CN1CCN(c2ccccn2)CC1` (configuration not stated) reads 88.8% (active). As for `O=C(CN1C(=O)c2ccccc2S1(=O)=O)N1CCc2ccccc21`, the inhibition was -7.4%. For the compound `CCNC(=O)N1CCNC(=O)C1CC(=O)Nc1ccc(C(=O)OCC)cc1` (configuration not stated), the inhibition was 3.6%. Turning to `COc1ccc(Nc2cc(=O)oc3ccccc23)cc1`, the inhibition was 17.7%. In the case of `COc1c(O)cccc1-c1nnn(CCC(=O)OCC(=O)c2ccccc2)n1`, the inhibition is 19.5%. For `Cc1cc(C)cc(NC(=O)CSCc2cnn(-c3ccccc3)c2-n2cccc2)c1`, the inhibition was 47.5%. To `COc1ccc(-n2nnc3c(=O)n(CC(=O)N4CCC(Cc5ccccc5)CC4)cnc32)cc1` belongs 4.8%; to `Cc1noc(C)c1S(=O)(=O)Nc1ccc(C(=O)O)cc1`, 2.3%. To `CC(=O)c1ccc2c(ccc3ccccc32)c1` belongs 35%. To `CCOC(=O)c1sc(NC(=O)CSc2nnc(-c3ccco3)o2)c(C(=O)OCC)c1C` belongs 25.2%; to `CCCOc1ccc(C2NC(=O)NC(c3ccccc3)=C2C(C)=O)cc1OCC` (configuration not stated), 11%; to `O=c1cc(CO)oc(CN2CCC(Cc3ccccc3)CC2)c1O`, 15.2%. On to `CCOC(=O)c1cc2n(c1N)-c1ccccc1C2=O`, for which the inhibition is 26.7%. The result for `CCOC(=O)c1c(N)sc(C(C)=O)c1C` reads 22.5%; that for `CCOC(=O)CNC(=O)CSc1nnnn1-c1cc(C)ccc1C`, 13.5%.

For the compound `COc1cc(/C=N/NC(=O)Nc2ccccc2)ccc1OCCOc1ccccc1C`, the inhibition is 4.8%. The result for `COc1ccc(CC(=O)c2ccc(O)cc2O)cc1OC` reads 88% (active); that for `CCOC(=O)/C(C#N)=C/c1ccc(OCC(=O)Nc2ccccc2)c(OC)c1`, 4.1%.

Turning to `CCCc1nc2ccccc2c(=O)n1NC(=O)c1c(O)c2ccccc2[nH]c1=O`, the inhibition was -11.7%. The result for `Cc1cccc(NC(=O)COc2ccccc2C)n1` reads 32%; that for `COc1ccccc1/C=C/C1=NC(=C\N(C)C)/C(=O)O1`, 19.5%. As to `CNS(=O)(=O)c1cnccc1N1CCN(c2cccc(C)c2)CC1`, the inhibition was 78.6% (active). To `CCn1c(NCCc2ccc(OC)c(OC)c2)nc2c1c(=O)n(C)c(=O)n2C` belongs 1.8%. The result for `CN(C)/C=C(/C(=O)c1ccc(Cl)cc1)S(=O)(=O)c1ccccc1` reads 27.2%. Regarding `O=C1Nc2ccccc2C12Nc1ccccc1S2` (configuration not stated), the inhibition is 80.5% (active).

On to `COc1ccc(CN(Cc2ccco2)S(=O)(=O)c2ccc(S(=O)(=O)N3CCCC3)cc2)cc1`, for which the inhibition was 38.7%. To `Cc1ccc(C(=O)COc2cccc(NC(=O)c3ccco3)c2)cc1` belongs 32.7%.

For `CCOC(=O)c1ccc(COC(=O)CCc2nc(-c3ccccc3)c(-c3ccccc3)o2)cc1`, the inhibition was 34.1%.

In the case of `CCc1nnc(NC(=O)CCC(=O)NCc2ccccc2OC)s1`, the inhibition is -8%. For `COc1ccc(-c2nc(CS(=O)CC(=O)NCc3cccnc3)c(C)o2)cc1OC` (configuration not stated), the inhibition is 24.2%.

Take `COc1ccc(N2CCN(C(=O)CSc3nnc4ncccn34)CC2)cc1`: the inhibition is 29.2%. The result for `COc1ccc(-c2nc(CS(=O)CC(=O)N3CCc4ccccc4C3)c(C)o2)cc1` (configuration not stated) reads 17.7%. The result for `O=C(c1cccc2ccccc12)N1CCN(c2ccccc2F)CC1` reads 35.4%; that for `O=C(COc1ccc(F)cc1)N(CC1=CCS(=O)(=O)C1)c1ccccc1`, -5.1%.

Source of the values: PubChem BioAssay AID778 (Sanford-Burnham Center for Chemical Genomics, 2007).
